Rows were chosen to be rich in hits. Some 4.3% of all compounds tested hit in one or more screens of this group.
HIF-2a inh = inhibitors of HIF-2a; 786-0 RCC cells HIF-2a reporter, luciferase luminescence, overnight; inhibition, % at 18.8 µM; 360,000 tested, 0.72% active;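 active means inhibition of the luminescence signal of 40% or more relative to plate controls, in a single-dose primary screen at 18.75 µM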
CHOP inh = inhibitors of CHOP induction in ER stress response; inhibition, % at 10 µM; CHO-K1 CHOP-promoter luciferase, tunicamycin-induced, 15-18 h; 220,000 tested, 3.8% active;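 active means compounds that reduced the stress-induced luciferase reporter signal by more than about 70% of percent inhibition, limit read from the data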
Peg3 prom inh = inhibitors of Peg3 promoter; HeLa PEG-Prom luciferase reporter, luminescence, overnight; AID 588405; 360,000 tested, 1.7% active; inhibition, % at 20 µM;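 active means inhibition of at least 50% at 20 µM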
KKLEB cytotox = CF airway cell cytotoxicity counter-screen. KKLEB CF airway cells viability, ATPlite luminescence, overnight; hits give low values; cells stimulated with P. aeruginosa culture filtrate. activity change (cytotoxicity), % at 5 µM. 360,000 tested, 0.36% active. AID 602141;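 active means corrected activity change at or below -50% at 5 µM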
MITF TRPM1 inh = inhibitors of MITF-driven TRPM1 promoter in melanoma cells; AID 488899; inhibition, % at 12.5 µM; SK-MEL-5 TRPM1 promoter luciferase, 24 h; 330,000 tested, 0.83% active;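 active means mean inhibition across replicates of 60% or more, whatever share of single replicates reaches that level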
CF NFkB inh = inhibitors of cystic fibrosis induced NF-kB. KKLEB NF-kB-GFP reporter, PAF-induced, GFP fluorescence overnight. inhibition, % at 5 µM. 360,000 tested, 0.86% active;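 active means at least 50% inhibition at 5 µM, scaled per plate between neutral and stimulator controls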;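 further: PAF is a Pseudomonas aeruginosa culture filtrate used as stimulus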
Each line names hits and unclear results; the compound was inactive in the other large screens.

CC[C@]12C(=O)N(C)C[C@H]([C@@H]3C(=O)N(C)C(=O)[C@@H]31)N2C(=O)c1ccc(Cl)c(Cl)c1	none (no result: CHOP inh)
O=C(Nc1cc(Cl)cc(Cl)c1)c1ccc(Cn2c(=O)[nH]c3ccsc3c2=O)cc1	CHOP inh 94, KKLEB cytotox -50, CF NFkB inh 54 (no result: MITF TRPM1 inh)
C=CCc1ccccc1OCC(O)CN1CCN(c2ccccc2F)CC1 (stereo unspecified)	CHOP inh 77.8
CCOc1ccc(S(=O)(=O)N2CCOCC2)cc1NC(=O)CSCc1ccc(C)cc1	none (no result: CHOP inh, MITF TRPM1 inh)
c1csc(C(c2nnnn2C2CCCCC2)N2CCCC3(CCCCC3)C2)c1 (stereo unspecified)	CHOP inh 82
CCc1nnc(SCC(=O)NC2CCCC2)nc1CC	CHOP inh 74
CC(C)Nc1ncnc2c1ncn2[C@H]1CN(C2CCCC2)C[C@@H](CO)O1	none (no result: CHOP inh, MITF TRPM1 inh)
NC(=S)N=Nc1c(O)n(CCCl)c2ccc(Br)cc12	none
COc1ccc(C(=O)NC(C)C2CC3CCC2C3)cc1 (stereo unspecified)	none (no result: CHOP inh)
Cc1cc(=O)n(CCO)c(O)c1C#N	none
O=C(CCN1CCN(c2ccccc2)CC1)Nc1ccc(OCc2ccccc2)cc1	none
O=c1[nH]c(=O)c2[nH]c(=S)n(-c3ccccc3)c2[nH]1	none (no result: CHOP inh)
Cc1nn(-c2ccccc2)c2sc(C(=O)NNC(=O)COc3cccc4ccccc34)cc12	CHOP inh 92
Cc1nc(C2CCC3C4CCC5=CC(=O)CC[C@]5(C)C4CC[C@]23C)cs1 (stereo partly specified)	CHOP inh 76 (no result: HIF-2a inh, Peg3 prom inh, KKLEB cytotox, MITF TRPM1 inh, CF NFkB inh)
Cc1cccc(NC(=O)c2c(O)c3cccc4c3n(c2=O)CCC4)n1	none (no result: HIF-2a inh, Peg3 prom inh, KKLEB cytotox, MITF TRPM1 inh, CF NFkB inh)
Cc1ccc(S(=O)(=O)C[C@@H]2OC[C@H](C)N2S(=O)(=O)c2ccc(C)cc2)cc1	none (no result: CHOP inh, Peg3 prom inh, KKLEB cytotox, MITF TRPM1 inh, CF NFkB inh)
Cc1cc(NC(=O)COC(=O)c2oc3c(Cl)cccc3c2C)no1	CHOP inh 74
Oc1ccc(C[C@H]2CNCCN2CCC23CC4CC(CC(C4)C2)C3)cc1	none (no result: CHOP inh)
CCCOCCOC(=O)c1[nH]c2c(c1C)C(=O)CC(c1cc(OC)ccc1OC)C2 (stereo unspecified)	CF NFkB inh 54.0
COc1ccc(C(C)NCCC(c2ccc(OC(C)C)cc2)c2ccccc2OC)cc1 (stereo unspecified)	Peg3 prom inh 104, MITF TRPM1 inh 92 (no result: CHOP inh)
CCCOc1ccc(NC(=O)C2CC(=O)N/C(=N/N=C(C)/C=C/c3ccc(N(C)C)cc3)S2)cc1 (stereo unspecified)	CHOP inh 72
Cn1c(CC(=O)Nc2ccccc2C(F)(F)F)c(Sc2ccccc2)c2ccccc21	CHOP inh 76
Cc1ccc(SCC(=O)NC(=O)NCCC(C)C)c(C)c1	CHOP inh 80.7
CCOC(=O)[C@]12CCCC=C1N(Cc1ccc(Cl)cc1Cl)C(=O)[C@H](CC(=O)N1CCN(C(=O)c3ccco3)CC1)C2	none (no result: CHOP inh, Peg3 prom inh, KKLEB cytotox, MITF TRPM1 inh, CF NFkB inh)
CN(C)CCCN1C(=O)c2cccc3c([N+](=O)[O-])ccc(c23)C1=O	Peg3 prom inh 91
CCOc1ccc(NC2=CC(=O)C(=O)c3ccccc32)cc1	MITF TRPM1 inh 102, CF NFkB inh 80 (no result: CHOP inh)
CCCCCCC(=O)NNC(=O)c1c(O)c2ccccc2n(CCC)c1=O	CHOP inh 76
CCN(CC)S(=O)(=O)c1cc([N+](=O)[O-])ccc1N=Nc1c(O)[nH]c2ccccc12	CHOP inh 75
Cc1ccc(CNC(=O)COC(=O)c2ccc(S(=O)(=O)N(C)C)cc2)cc1	none
Cc1cccc(N2Cc3ccc(Br)cc3C2)c1	none (no result: CHOP inh)
OC12CCCCC1C(c1ccc3c(c1)OCO3)N(Cc1ccc(F)cc1)CC2 (stereo unspecified)	CHOP inh 90.2
O=C1C=C(Nc2ccc(F)cc2)c2ccccc2C1=O	MITF TRPM1 inh 97, CF NFkB inh 82 (no result: CHOP inh)
CCNC(=O)C1CCCN(C(=O)c2ccc(OC(F)F)cc2)CC1 (stereo unspecified)	none (no result: CHOP inh, MITF TRPM1 inh)
C/C(Cl)=C\Cn1c(O)c(N=NC(N)=S)c2cc(Br)ccc21	CF NFkB inh 56.5
CCOC(=O)c1c(N)sc2c(OCC)c(Br)ccc12	CHOP inh 85.4
CCc1cccc(OCCOC(=O)CNS(=O)(=O)c2ccc(NC(C)=O)cc2)c1	none (no result: CHOP inh)
O=C1C=C(Nc2cccnc2)c2ccccc2C1=O	MITF TRPM1 inh 101, CF NFkB inh 54 (no result: CHOP inh)
NC(=S)N=Nc1c(O)n(Cc2ccc(Br)cc2)c2ccccc12	KKLEB cytotox -51.5
CCCn1c(=O)c(C(=O)NCC2CCCO2)c(O)c2ccccc21 (stereo unspecified)	none
COc1ccc(N(C)S(=O)(=O)c2cccc(C(=O)N(C)Cc3ccc(C)o3)c2)cc1	none
CCOC(=O)c1ccc(S(=O)(=O)NC2CCC(C)CC2)cc1 (stereo unspecified)	none (no result: CHOP inh)
CCC(=O)Nc1sc2c(c1C#N)CCC2	none
COC(=O)c1cccc(CN2C(=O)C(C)Sc3cc(Cl)ccc32)c1 (stereo unspecified)	none (no result: CHOP inh, MITF TRPM1 inh)
CCCCN(CC(=O)NCCOC)C(=O)Cn1nnc2ccccc21	none
Cc1ccc(-c2nnn(CC(=O)N(Cc3cccs3)C(C(=O)NC3CCCC3)c3ccncc3)n2)cc1 (stereo unspecified)	MITF TRPM1 inh 73.3
Oc1c(C(Nc2nccs2)c2ccc(C(F)(F)F)cc2)ccc2cccnc12 (stereo unspecified)	HIF-2a inh 87, Peg3 prom inh 68, MITF TRPM1 inh 80
O=S(=O)(c1ccccc1)N(CC1CO1)c1cccc2ccccc12 (stereo unspecified)	none
Cc1onc(-c2ccccc2)c1-c1nnc(-c2ccccc2C(F)(F)F)o1	none
CC(C)(C)c1nc(N2CCN(C(=O)c3ccco3)CC2)c2nnn(Cc3ccccc3)c2n1	CHOP inh 76
Cc1sc2ncnc(Sc3nnnn3-c3ccccc3)c2c1C	Peg3 prom inh 72.2, KKLEB cytotox -53.5, MITF TRPM1 inh 69.0, CF NFkB inh 79.9
O=C(C1CCN(c2nnc(-n3cccc3)s2)CC1)N1CCN(c2cccc(C(F)(F)F)c2)CC1	CHOP inh 77
Cc1cccc(N(Cc2ccccc2)C(=O)c2cc(S(=O)(=O)N3CCOCC3)ccc2Cl)c1	none (no result: CHOP inh)
CCOC(=O)c1ccccc1NC(=O)c1c(F)c(F)c(F)c(F)c1F	CHOP inh 73.3
Cc1cc(NCc2ccccc2)nc(-c2ccccc2O)n1	CHOP inh 79
COc1ccc(-c2nc3scc(-c4ccc(OC)c(OC)c4)c3c(=O)o2)cc1	CHOP inh 92
CC(C)=C1C2CCC1C(C(=O)NCc1ccccc1)C2C(=O)O (stereo unspecified)	CHOP inh 82
Cc1ccc2[nH]c(C)c(/C=N/Nc3nc4ccccc4s3)c2c1	CHOP inh 78
COc1ccc(C(=O)c2sc(Nc3ccccc3)nc2N)cc1	none (no result: CHOP inh)
CCC(C)c1ccc(O)c(NC(=S)NC(=O)c2cccnc2)c1 (stereo unspecified)	none
N=C(N)SCc1nc2ccccc2c(=O)n1-c1ccccc1Cl	none
NC(=O)c1ccc(OCC(F)(F)C(F)(F)C(F)(F)C(F)(F)C(F)(F)C(F)F)cc1	none
COc1cc(C(CCN2CCCC2)c2c(OC)cc(OC)c3ccc(=O)oc23)cc(OC)c1OC (stereo unspecified)	none
C#CCn1c(S(=O)(=O)Cc2ccccc2Cl)nc(-c2ccccc2)c1-c1ccccc1	CHOP inh 80
